# Hits are enriched below; roughly 4.8% of the tested compounds scored in any of these assays.
# hgDAF-12 ag = H. glycines DAF-12 receptor agonists, primary screen, cell-based, luminescence, HEK293, GAL4 fusion, UAS-luciferase | Nuclear hormone receptor DAF-12 (Heterodera glycines), GAL4 fusion | HEK293 GAL4-hgDAF12 UAS-luciferase reporter, agonist luminescence; normalized to butyrate control | activation, % at 6.8 µM | 1.8% of 370,000 active | AID 687014, 2013;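 active means activation above a cutoff set at the mean of all screened compounds plus 3 SD, cut at about 10% in these data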;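 further: 0% = DMSO wells and 100% = sodium butyrate wells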
# ssDAF-12 act = S. stercoralis DAF-12 nuclear receptor activators, primary screen, cell-based, luminescence, HEK293, GRIP1 co-expression, lit1-tk-luc; Nuclear hormone receptor DAF-12 (Strongyloides stercoralis); HEK293 ssDAF-12/GRIP1 lit1-tk-luc reporter; % of 3 µM dafachronic acid response; activation, % at 6.8 µM; 1% of 370,000 active;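 active means activation above the mean over all tested compounds plus 3 SD, cut at about 0.9% in these data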;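 further: 0% = DMSO-only wells and 100% = 3 µM delta7-dafachronic acid wells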
# DAX1 inh-1 = DAX1 (NR0B1) inhibitors, primary screen, cell-based, HEK293, Gal4-DAX1, luciferase luminescence | Nuclear receptor subfamily 0 group B member 1 (Homo sapiens), P51843 | AID 504766, 2011 | HEK293 Gal4-DAX1 luciferase reporter | 0.99% of 340,000 active | inhibition, % at 6.75 µM;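 active means inhibition above the mean over all tested compounds plus 3 SD, cut at about 4.2% in these data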;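 further: 0% = DAX1-transfected cells with DMSO and 100% = empty-vector control cells with DMSO; inhibition shows as a rise in luminescence from relieved DAX1 repression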
# Target sequence (P51843 207-470 limits assumed): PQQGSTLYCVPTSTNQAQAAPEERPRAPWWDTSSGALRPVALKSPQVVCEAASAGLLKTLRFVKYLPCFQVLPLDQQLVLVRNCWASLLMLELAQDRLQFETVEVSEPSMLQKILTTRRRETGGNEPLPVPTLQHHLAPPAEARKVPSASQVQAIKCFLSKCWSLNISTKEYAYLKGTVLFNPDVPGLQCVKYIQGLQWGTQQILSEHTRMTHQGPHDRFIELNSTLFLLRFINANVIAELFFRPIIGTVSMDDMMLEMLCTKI
# DAX1 inh-2 = DAX1 (NR0B1) inhibitors on StAR promoter, primary screen, cell-based, luminescence, SF-1 (NR5A1), full-length DAX-1; 1.1% of 370,000 active; HEK293T StAR-luciferase reporter, SF-1/DAX-1 repression relief; inhibition, % at 6.8 µM;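 active means inhibition above the mean over all tested compounds plus 3 SD, cut at about 3.6% in these data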;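 further: 0% = DAX-1 cells with DMSO and 100% = cells lacking DAX-1 with DMSO; higher inhibition means more luminescence from relief of DAX-1 repression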
# hcDAF12 agonist = H. contortus DAF-12 nuclear receptor activators, primary screen, cell-based, luminescence, HEK293, lit1-tk-luc reporter. HEK293 hcDAF-12 lit1-tk-luc reporter; 0% DMSO, 100% Δ7-dafachronic acid. activation, % at 6.8 µM. 1.4% of 370,000 active. AID 652067, 2013;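 active means activation above the mean of all tested compounds plus 3 SD, cut at about 5.5% in these data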;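 further: 100% = response to 3 µM Δ7-dafachronic acid high control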
# SMARCA2 act = SMARCA2 (BRM) function activators, primary screen, cell-based, luminescence, high throughput; 1% of 370,000 active; MG213 cells, MMTV-luciferase reporter, dexamethasone, overnight; activation, % at 9.1 µM; AID 652017, 2013; in the data active means activation above about 7.8%;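 further: 0% = vehicle wells and 100% = reference activator wells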
# DAX1 conf = DAX1 (NR0B1) inhibitors relieving SF-1 repression, confirmation, cell-based, luminescence, HEK293T, full-length DAX-1, SF-1 activated StAR promoter. shares compounds with DAX1 inh-2. HEK293T StAR-promoter luciferase reporter, SF-1/DAX-1 repression. inhibition, % at 6.8 µM. 87% of 2,400 active. AID 652134, 2013;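 active means inhibition above the average of every tested compound plus 3 SD, cut at about 3.8% in these data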;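 further: 0% = DAX-1 cells with DMSO and 100% = no DAX-1 control cells with DMSO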
# SF1 mutant ctr = StAR reporter signal changes without DAX1, counter-screen for DAX1 inhibitor project, cell-based, luminescence, AF-2 mutant SF-1, transactivation; 78% of 2,400 active; shares compounds with DAX1 inh-2; HEK293 StAR-luciferase, SF-1 AF2 mutant; inhibition, % at 6.8 µM;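 active means inhibition above the mean of all tested compounds plus 3 SD, cut at about 3% in these data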;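 further: 0% = DAX-1 transfected cells with DMSO and 100% = cells without DAX-1 with DMSO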
# The depositor's hits bear a star; nt = not tested or not shown.
SMILES,hgDAF-12 ag,ssDAF-12 act,DAX1 inh-1,DAX1 inh-2,hcDAF12 agonist,SMARCA2 act,DAX1 conf,SF1 mutant ctr
O=C(N/C(=C\c1ccccc1)C(=O)N1CCOCC1)c1ccco1,-0.3,-1.5,-0.1,0.2,-0.5,0.0,nt,nt
O=C(CCCOc1ccc(Cl)cc1Cl)NN1CCOCC1,1.4,-0.9,0.1,-0.1,4.6,-1.9,nt,nt
O=C(N/N=C/c1ccc(Br)o1)/C(=C/c1ccc([N+](=O)[O-])cc1)NC(=O)c1ccccc1,-0.4,-2.0,-0.9,-0.7,-2.1,-0.2,nt,nt
COc1ccc(C(CNC(=O)COc2ccccc2)N2CCCCC2)cc1 (centres undefined),-1.3,-0.6,1.0,-4.3,-0.4,2.1,nt,nt
COc1ccc(OCc2cc(C(=O)N(C)C3CCOC3)no2)c(Cl)c1 (centres undefined),-1.6,-0.8,0.6,-0.8,-0.6,5.9,nt,nt
Cc1cccc(NC(=O)/C=C/c2ccc(Cl)cc2)n1,12.0*,-0.4,0.6,4.6*,3.7,0.6,8.7*,5.0*
CC(=O)c1ccc(Nc2c(C)n(C)n(-c3ccccc3)c2=O)cc1,-4.6,-1.5,1.2,-0.1,-1.9,-2.0,nt,nt
C/C(=N\NC(=O)c1ccc(O)cc1)c1ccc(NC(=O)Cc2ccccc2)cc1,12.1*,-0.3,1.8,5.5*,2.2,3.8,2.8,0.9
O=C(Nc1ccccc1)Nc1ccc(Br)cc1F,6.9,-1.5,-1.6,0.1,-1.0,-4.7,nt,nt
CCOc1ccccc1NC(=O)C(OC(=O)C1CC1)c1ccccc1 (centres undefined),-0.7,-1.4,0.6,0.1,-0.6,1.8,nt,nt
O=C(COc1ccc(F)cc1)Nc1ccc2c(c1)OCCO2,10.2,-0.6,0.9,5.0*,3.7,5.4,4.2*,2.7
COC(=O)C1CCN(C(=O)COC(=O)/C=C/c2ccc(O)c(OC)c2)CC1,-2.4,-0.5,0.5,8.5*,1.0,0.3,-0.3,-0.8
COC(=O)c1ccc2nc(-c3cccc(N)c3)cn2c1,5.1,-1.1,-1.9,5.6*,3.9,-0.5,5.3*,1.6
CSc1ncccc1C(=O)N1CCN(S(=O)(=O)c2ccc3ccccc3c2)CC1,-1.6,-1.5,-1.0,-0.5,-0.8,-2.8,nt,nt
C=CCN=c1scc(C)n1/N=C/c1ccc(O)c(O)c1,2.0,-1.1,3.7,1.8,-0.1,-1.0,nt,nt
Fc1ccc(F)c(NC2=NCCCCC2)c1,1.3,-0.7,-0.1,0.2,-1.6,-1.8,nt,nt
Cc1nc2sc(C(c3ccc(Cl)cc3)N3CCOCC3)c(O)n2n1 (centres undefined),-1.1,-0.8,0.2,-0.4,-0.9,-3.1,nt,nt
NC(=O)c1ccccc1N/C=C/C(=O)c1ccc(F)cc1,10.8*,0.1,1.4,5.2*,3.5,3.7,9.7*,6.4*
COc1cccc(C(=O)Nc2ccc(-c3nnc(-c4ccco4)o3)cc2)c1,-3.1,-2.0,-3.1,-1.6,-2.9,1.7,nt,nt
Cc1nn2c(=O)cc(COC(=O)c3c(F)cccc3Cl)nc2s1,8.2,-0.1,2.2,8.6*,1.0,5.8,6.4*,6.2*
Cc1ccn2cc(-c3ccc4c(c3)NC(=O)CO4)nc2c1,10.8*,-0.9,1.1,5.3*,1.4,3.6,8.6*,6.0*
